# FBW7 activator: activators of human E3 ligase FBW7; AID 1259310; AlphaScreen FBW7–phospho-cyclin E peptide binding, activator screen; 0.13% of 650,000 active; Q969H0; normalized activity (activation), % at 26.1 µM; in the data active = normalized activity above about 1.9%;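 also: purified mutant Fbw7 with reduced substrate affinity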
# MITF primary: inhibitors of human MITF | O75030 | AlphaScreen MITF homodimerization, bead proximity signal | inhibition, % at 2.6 µM | 0.91% of 650,000 active | AID 1259374; in the data active = inhibition above about 50%
# GPR151 ag: human GPR151 activation. AID 1508602. activation, % at 11.2 µM. 1% of 650,000 active. PathHunter beta-arrestin GPR151 cells, luminescence. Q8TDV0; in the data active = activation above about 4.9%
# Target sequence (Q8TDV0 whole entry, looked up): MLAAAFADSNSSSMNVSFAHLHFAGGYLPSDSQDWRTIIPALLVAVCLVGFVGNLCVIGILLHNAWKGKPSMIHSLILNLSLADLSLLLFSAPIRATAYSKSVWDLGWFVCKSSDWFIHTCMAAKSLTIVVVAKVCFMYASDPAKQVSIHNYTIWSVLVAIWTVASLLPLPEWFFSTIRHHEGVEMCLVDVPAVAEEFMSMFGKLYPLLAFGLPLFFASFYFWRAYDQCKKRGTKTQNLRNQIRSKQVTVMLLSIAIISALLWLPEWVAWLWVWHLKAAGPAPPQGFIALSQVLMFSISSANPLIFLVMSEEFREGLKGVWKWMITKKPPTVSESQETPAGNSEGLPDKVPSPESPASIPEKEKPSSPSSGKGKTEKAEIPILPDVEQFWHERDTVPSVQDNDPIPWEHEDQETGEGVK
# TEAD-YAP block: TEAD-YAP interaction inhibition; HEK-TIYL cells, TEAD-Gal4/YAP UAS-luciferase luminescence; inhibition, % at 9.12 µM; 1.4% of 640,000 active; AID 1259422; in the data active = inhibition above about 32%
# MITF confirm: human MITF inhibition, confirmation | shares compounds with MITF primary | AlphaScreen MITF homodimerization, biotin/His-MITF beads | inhibition, % at 2.6 µM | 16% of 4,700 active | AID 1259372;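 active = inhibition above a cutoff derived from the DMSO control wells, cut at about 28% in these data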;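 also: inhibitors lower the bead chemiluminescence by keeping MITF from dimerizing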
# AS interf DR: optically interferes with AlphaScreen signal in dose response; shares compounds with MITF primary; AlphaScreen optical interference counterscreen, cell-free; IC50, µM; 6% of 480 active; call rule not given here
# AlphaScreen intf2: AlphaScreen optical interference, counter-screen. shares compounds with MITF primary. LysRS AlphaScreen counterscreen, signal interference, triplicate. inhibition, % at 2.6 µM. 7.6% of 4,700 active. AID 1259376;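 active = inhibition above a cutoff derived from the DMSO control wells, cut at about 30% in these data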
# Hits are given with their value; - = inactive; . = no result given. Sampled rows, rich in hits. Any-hit rate of the full collection: about 3.5%.
SMILES,FBW7 activator,MITF primary,GPR151 ag,TEAD-YAP block,MITF confirm,AlphaScreen intf2,others
Nc1ccc(-c2nc3cc(Cc4ccc5oc(-c6ccc(N)cc6)nc5c4)ccc3o2)cc1,-,-,-,-,.,.,
CCNc1nc2c(c(=O)n(C)c(=O)n2C)n1CCc1ccccc1,-,-,-,33.3,.,.,
CCc1c(C)nc(/N=C(\N)Nc2ccccc2OC)[nH]c1=O,-,-,-,-,.,.,
CC(C)C(=O)Nc1cccc(NC(=O)CSc2nnc(-c3ccncc3)n2C)c1,-,-,-,-,.,.,
CCn1c(C)[n+](CC)c2ccc(Cl)cc21,-,56.8,-,-,-,-,
O=C(NCCC1=CCCCC1)c1ccc2nc(-c3cccs3)c(-c3cccs3)nc2c1,-,-,-,-,.,.,
O=C(CNCCc1ccc(Cl)cc1)Nc1ccc(C(=O)N2CCCCC2)cc1,-,58,-,-,-,-,
CS(=O)(=O)c1ccc(-c2ccnc(Nc3ccc(-n4ccnn4)cc3)n2)cc1,-,-,-,-,.,.,
O=C1OC(c2ccccc2[N+](=O)[O-])=N/C1=C\c1ccccc1,-,-,-,-,.,.,
CCC(=O)N1c2c(C)cc(C)cc2-c2c(ssc2=S)C1(C)C,-,-,-,-,.,.,
CC1(C)CCCC2=C1CC(C(=O)O)C(C(=O)N1CCCCC1)C2 (stereo unspecified),-,85,-,-,-,-,
O=C(Nc1nc2c(s1)CCCC2)C1=COCCO1,-,-,-,-,.,.,
CC1CCC(N2CCN(Cc3ccccn3)CC2)CC1 (stereo unspecified),-,64,-,-,-,-,
O=C(CNCCc1ccccc1)Nc1ccc(C(=O)N2CCCCC2)cc1,-,52,-,-,-,-,
CC(C)NC(=O)C1CCN(C(=O)N2CCOc3ccccc32)CC1,-,-,-,-,.,.,
O=C(Nc1nc2ccc3ccccc3c2s1)c1ccc([N+](=O)[O-])cc1,-,-,-,-,.,.,
CCOc1ccccc1OCCNCCOC,-,-,-,-,.,.,
CC(C)CCNCC(=O)Nc1ccccc1N1CCCCC1,-,57.8,-,-,-,-,
O=c1[nH]c2ccc(S(=O)(=O)NCCO)cc2[nH]1,-,-,-,-,.,.,
CC(O)(CNCCN1CCOCC1)COc1ccc(Cl)cc1 (stereo unspecified),-,54.5,-,-,73.0,-,AS interf DR=-
O=S1(=O)CC(OS(=O)(=O)c2ccccc2)C(OS(=O)(=O)c2ccccc2)C1 (stereo unspecified),-,71,-,-,-,-,
O=C(NCc1cccnc1)c1cccc(-c2ccc(N3CCOCC3)nc2)n1,-,-,-,-,.,.,
O=C(CCSc1ccccc1)Nc1nc(-c2ccccn2)cs1,-,-,-,-,.,.,
COc1ccc2c(c1)C(C)CC(C)(C)N2C(=O)CNCCN1CCOCC1 (stereo unspecified),-,88,-,-,-,-,
COc1ccccc1NC(=S)NCCCn1ccnc1,-,79,-,-,-,-,
SMILES,FBW7 activator,MITF primary,GPR151 ag,TEAD-YAP block,MITF confirm,AlphaScreen intf2,others
FC(F)(F)c1ccc(Cn2cnc3c(NC4CCN(Cc5ccccc5)CC4)nc(Nc4ccccc4)nc32)cc1,-,-,-,-,.,.,
CCc1ccccc1NC(=O)N1CCCN(c2nc3cc4c(cc3cc2C#N)OCO4)CC1,-,-,-,-,.,.,
COc1ccccc1NC(=O)c1c(NC(=O)c2cccnc2)sc2c1CCCCC2,-,-,-,-,.,.,
NC(=O)C1(N2CCCCC2)CCN(C(=S)Nc2ccc(F)cc2)CC1,-,-,-,-,.,.,
O=S(=O)(NCc1cccnc1)c1cccc(Cl)c1Cl,-,-,-,-,.,.,
Cc1ccc(NC(=O)N[C@H]2C[C@H]3C(=O)N[C@H](C)C(=O)N3C2)cc1C,-,-,-,-,.,.,
Cc1cccc(NC(=O)c2ccc(NS(=O)(=O)c3ccc4[nH]cc(C(=O)O)c(=O)c4c3)cc2)c1,-,70.1,-,-,40.7,-,
COc1ccc(C(=O)Nc2cc(-c3nc4cc(C)ccc4o3)ccc2Cl)cc1Br,-,59,-,-,-,-,
CCCCOCC(O)Cn1cnc2ccccc21 (stereo unspecified),-,54.9,-,-,-,-,
COc1cc(CN2CCN(Cc3cccc(Br)c3)CC2)cc(OC)c1OC,-,69,-,-,-,-,
O=C(COc1cccc(Cl)c1)NCc1cccs1,-,-,-,-,.,.,
COc1cc(OC)c(OC)cc1CN1CCN(Cc2cccc(Cl)c2)CC1,-,82,-,-,-,-,
O=C(C1CCN(Cc2ccc(F)cc2)CC1)N1CCN(c2ccccc2)CC1,-,52,-,-,-,-,
O=C(NC(c1ccccc1)c1ccccc1)c1ccccc1Br,-,-,-,-,.,.,
C=CCc1cc(OC)ccc1OCCCNCCOC,-,62,-,-,-,-,
CC(NC(=O)c1ccc(Cl)c(Cl)c1)c1n[nH]c(=S)n1C (stereo unspecified),-,-,-,-,.,.,
Cc1cccnc1NCc1ccc(O)c2ncccc12,-,64,-,-,52,91,
Cc1cc(C2C(C#N)=C(N)N(c3ccccc3Cl)C3=C2C(=O)CC(c2ccccc2)C3)c(C)s1 (stereo unspecified),-,57,-,-,-,-,
O=C(O)c1c2c(nc3ccc(S(=O)(=O)N4CCC(C(=O)O)CC4)cc13)CCC2,-,68,-,-,31,-,AS interf DR=-
O=[N+]([O-])c1ccc(CN2CCN(c3ccccc3F)CC2)s1,-,53.0,-,-,-,-,
Cc1[nH]c2ccccc2c1C(c1cc(Cl)ccc1O)N1CCOCC1 (stereo unspecified),-,-,-,-,.,.,
CC(C)Cc1ccc(-c2cc(C(=O)N3CCC(Cc4ccccc4)CC3)c3ccccc3n2)cc1,-,-,-,-,.,.,
NC(=O)c1ccc(-c2nc(Nc3ccc(N4CCOCC4)cc3)c3ncn(Cc4ccc(C(F)(F)F)cc4)c3n2)cc1,-,-,-,-,.,.,
O=[N+]([O-])c1ccc(CN2CCN(Cc3ccc4c(c3)OCO4)CC2)s1,-,56.4,-,-,-,-,
CC1(C)CC(=O)C(/C=N/Nc2n[nH]c(=O)[nH]c2=O)=C(O)C1,-,95,-,-,34,98,
SMILES,FBW7 activator,MITF primary,GPR151 ag,TEAD-YAP block,MITF confirm,AlphaScreen intf2,others
COc1cc(CN2CCN(c3ccccn3)CC2)ccc1O,-,54,-,-,-,-,
CC(=O)Nc1ccc(CN2CCN(C)CC2)cc1,-,80,-,-,-,-,
CCOC(=O)Cc1nnc(NC(=O)c2ccc(Br)cc2)s1,-,-,-,-,.,.,
COc1cccc(/C=N/NC(=O)COc2cccc(C)c2C)c1O,-,-,-,-,.,.,
O=C(CN1CCN(c2ccccn2)CC1)N(Cc1ccccc1)Cc1ccccc1,-,91,-,-,-,-,
Cc1cccc(NC(C)C(=O)N/N=C/c2cc([N+](=O)[O-])ccc2O)c1 (stereo unspecified),-,-,-,-,.,.,
C=CCNCCOCCOc1cccc(Br)c1,-,60,-,-,-,-,
Nc1nccc(-c2cnc3nc(C4COc5ccc(C(=O)NCCc6cccnc6)cc5C4)[nH]c3c2)n1 (stereo unspecified),-,-,-,-,.,.,

# High-throughput results from PubChem.
